Laboratory results taken from PubChem BioAssay AID1006 (Sanford-Burnham Center for Chemical Genomics, 2008).
Several values for one entry are separate records, joined by “and”; a condition that tells them apart may be missing. Equal values may be shown once. Among all 200,000 compounds or so, about 3,000 (1.5%) were called active.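 How the source made its calls: active means inhibition above about 50% when tested at 10 µM (limit read from the data); inactive means the rest.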 Many of the other results were omitted from the sample, so actives are more common in it than they were.

Molecular target: Luciferin 4-monooxygenase (Photinus pyralis) (UniProt P08659)
Sequence (P08659 whole entry, looked up): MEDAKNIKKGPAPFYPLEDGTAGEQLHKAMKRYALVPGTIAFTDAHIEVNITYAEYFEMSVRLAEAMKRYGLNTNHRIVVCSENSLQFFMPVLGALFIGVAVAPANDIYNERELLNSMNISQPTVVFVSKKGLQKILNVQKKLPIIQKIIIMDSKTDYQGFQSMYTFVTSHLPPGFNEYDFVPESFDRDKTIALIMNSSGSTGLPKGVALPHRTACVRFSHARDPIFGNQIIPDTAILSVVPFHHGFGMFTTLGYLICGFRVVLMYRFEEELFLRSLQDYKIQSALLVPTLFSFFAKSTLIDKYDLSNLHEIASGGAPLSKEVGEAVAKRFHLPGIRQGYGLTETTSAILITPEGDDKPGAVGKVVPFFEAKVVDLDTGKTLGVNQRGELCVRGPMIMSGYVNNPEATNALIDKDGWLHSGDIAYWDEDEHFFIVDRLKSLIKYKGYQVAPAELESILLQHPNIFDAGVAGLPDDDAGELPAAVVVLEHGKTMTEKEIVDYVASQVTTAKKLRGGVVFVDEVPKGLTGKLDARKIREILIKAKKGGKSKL
Experiment: inhibition of purified FLuc reporter enzyme – biochemical, luminescence, ATPLite, artefact control for luciferase-based inhibitor screens, primary screen (AID 1006)
Conditions: ATPLite firefly luciferase biochemical luminescence, 10 min; at 10 µM; active compounds read high

inhibition, active:
Clc1cccc(N=C2NN=C(c3ccc4c(c3)OCCO4)CS2)c1 51.5%, COc1ccccc1N=Cc1c(O)c2ccccc2oc1=O 95.4%, COc1ccc(-n2nnnc2-c2nc3ccccc3s2)cc1 73.2%, CCc1ccc2nc3sc(C(=O)Nc4nnc(CC)s4)c(N)c3cc2c1 51.9%, O=C(Nc1cccc(O)c1)c1ccc(C(=O)c2ccccc2)o1 69.9%, CSc1ccccc1-c1nnc(-c2ccc(Cl)cc2)o1 53.8%, CN(c1ccc2nc3ccccc3c(=O)n2n1)C1CCCCC1 96.2%, Clc1ccc2nc(CSc3ccccc3)cn2c1 51%, c1c2c(cc3sc(N4CCCCC4)nc13)OCCO2 92.9%, CCN(CC)S(=O)(=O)c1cc(C(=O)Nc2ccccn2)ccc1C 58%, N/C(=N\OC(=O)c1ccc2c(c1)OCO2)c1ccc(Br)cc1 60.6%, CCc1ccc2oc(-c3ccc(N)cc3)nc2c1 80.7%

inhibition, inactive:
COc1cc(CNC2CCCCC2)c(Br)cc1OC1CCCC1 -3.7%, COc1cccc(/C=N/NC(=O)c2[nH]nc3c2CCc2ccccc2-3)c1O 28.9%, CCc1ccc(N2CC(O)=C(c3nc4ccccc4c(=O)[nH]3)C2=N)cc1 1.7%, O=C(/C=C\NCC(=O)c1ccccc1)c1ccccc1 14.5%, NC(=O)Nc1ccccc1C(=O)NCCc1ccccc1 2%, Cc1ccc(N2C(=O)C(CC(=O)Nc3cccc(F)c3)N(CCc3ccncc3)C2=O)cc1 (configuration not stated) -0.5%, CCCCCC(=O)Nc1ccc2oc(-c3ccncc3)nc2c1 -5.7%, CCc1nnc(NC(=O)c2sc3nc(C)cc(COC)c3c2N)s1 -1.1%, CN1CCN(C(=O)N2c3ccccc3CCc3ccccc32)CC1 -4.4%, COc1ccc(-n2nnnc2SCC(=O)Nc2ccccc2)cc1 -8%, NC(=NC(=O)c1ccccc1)N1CCOCC1 0.1%, O=C(O)CC/C(=N\NC(=O)c1ccc(F)cc1)c1ccc(Br)cc1 -2.4%, Cc1ccc(S(=O)(=O)N(NC2=NS(=O)(=O)c3ccccc32)C(=O)c2ccccc2)cc1 0.4%, CCNC(=S)N1CCN(c2ncccn2)CC1 -2.5%, N#Cc1ccc(N2Cc3ccccc3/C2=N/C(=O)Nc2ccc(Cl)cc2)cc1 -4.6%, COc1cccc(-c2ccc(SCC(=O)N3CCN(c4ccccc4)CC3)nn2)c1 -6.1%, CC(=O)Nc1ccc(OCCC[n+]2cccc(C(=O)[O-])c2)cc1 -2.9%, CC(C)c1nc(-c2ccccn2)no1 -5.3%, CCOc1ccc(C(=O)Nc2ccncc2)cc1 11.8%, CC(=O)Nc1ccc(S(=O)(=O)NCC(=O)OCc2cc(=O)oc3ccc4ccccc4c23)cc1 -3.3%, COc1ccc2nc(Nc3nc4cc5c(cc4s3)OCCO5)sc2c1 11.3%, C[C@@H]1CC[C@]2(O[C@@H](CCO)C[C@H](O)[C@H]2O)O1 -2.6%, CCOC(=O)c1nn(-c2ccccc2F)c2nc(Nc3ccccc3)cc(=O)n12 -2.4%, O=C(Nc1ccc2nccnc2c1)c1ccco1 13%, C=CCn1c(P(C)(=O)O)nc2ccccc21 -7.9% and -5.5%, CCc1ccccc1N1C(=O)C2C3CC(=O)C(c4ccccc43)C2C1=O (configuration not stated) -5.1%, CN(C)CCCn1c(SCCN2C(=O)c3ccccc3C2=O)nc2ccccc2c1=O -5.8%, CCCC(=O)N=c1sc2cccc(F)c2n1C 7%, Cc1ccnc(SCC(N)=O)n1 -1.6%, O=C(CCl)N(Cc1cccc([N+](=O)[O-])c1)c1cccc(Cl)c1 -6.8%, c1ccc(-c2[nH]ncc2-c2nc3ccccc3[nH]2)cc1 -8.5%, CSc1cc(C)[nH]c(=O)n1 0.8%, COC(=O)c1ccc(/C=N/OCC(=O)Nc2cc(F)ccc2F)cc1 0%, CC(CC(=O)C1C(C)C=CCC1(C)C)NNC(N)=O (configuration not stated) -6.1%, O=C(C1CCCN1S(=O)(=O)c1ccc(Br)cc1)N1CCOCC1 (configuration not stated) 0.6%, CCc1c(C)sc(NC(=O)/C=C/c2ccc3c(c2)OCO3)c1C(=O)OC 5%, Cc1ccc(SCCC(=O)Nc2cc(C)on2)cc1 -4.4%, CCOC(=O)CSc1nnc(-c2ccc([N+](=O)[O-])cc2)o1 3%, Cc1ccc(S(=O)(=O)N2CCC(C(=O)NCC3CCCO3)CC2)cc1 (configuration not stated) -6.3%, Cc1ccc(S(=O)(=O)N(CC(=O)Nc2cccc([N+](=O)[O-])c2)Cc2ccc(Cl)cc2)cc1 -6.1%, Cc1nn2cc(-c3ccc(Cl)cc3)cnc2c1Br 7.5%, Cc1nn(Cc2ccc(Cl)cc2)c(Cl)c1/C=N/NC(=O)c1cccnc1 -5.5%, COc1cccc(N(CC(=O)Nc2cccc(N(C)S(C)(=O)=O)c2)S(C)(=O)=O)c1 -3.8%, CCOc1ncccc1C(=O)N(CC)CC(=O)Nc1ccc(NC(C)=O)cc1 -8.7%, CCOC(=O)c1ccc(NC(=O)C2CC(=O)Nc3nc4ccccc4n32)cc1 (configuration not stated) 0.7%, COc1ccc(-c2ccnc(SCC(=O)N3CCOCC3)n2)cc1 -3.4%, Cc1ccc(SCCC(=O)NC(C(C)C)C(C)C)cc1 -8.1%, CC(C)NC(=S)NN=C1CCCCCCCCCCC1 -6.7%, Cc1cccc(OCC(=O)Nc2ccccc2F)c1 6.3%, CCOc1ccc(C(=O)Nc2nccs2)cc1[N+](=O)[O-] -1.5%
